Compounds without any hit were thinned out: in the full panel of roughly 83,000, 20% have a hit.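 Note: values are percent growth. 100 is the growth of untreated cells, values between 100 and 0 indicate rising inhibition; between -100 and 0 indicates cell death.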 The source made the active and inactive calls. Rule for the calls: active = growth percent below 10; inactive = the rest.
Key:
Test in all cases: NCI-60 one-dose screen, 48 h (100 = growth as untreated, 0 = no growth, -100 = all killed)
Settings in all cases: 10 µM unless noted
NCI-H23 lung = test system: NCI-H23 lung
NCI-H226 lung = test system: NCI-H226 lung
NCI-H322M lung = test system: NCI-H322M lung
HOP-62 NSCLC = test system: HOP-62 NSCLC
NCI-H460 lung = test system: NCI-H460 lung
HOP-92 NSCLC = test system: HOP-92 NSCLC
NCI-H522 lung = test system: NCI-H522 lung
A549/ATCC NSCLC = test system: A549/ATCC NSCLC
786-0 renal = test system: 786-0 renal
COLO 205 colon = test system: COLO 205 colon
DU-145 prostate = test system: DU-145 prostate
K-562 leukemia = test system: K-562 leukemia
MALME-3M melanoma = test system: MALME-3M melanoma
MDA-MB-231 breast = test system: MDA-MB-231 breast
RXF 393 renal = test system: RXF 393 renal
SF-268 CNS = test system: SF-268 CNS
SF-295 CNS = test system: SF-295 CNS
SF-539 CNS = test system: SF-539 CNS
UACC-257 melanoma = test system: UACC-257 melanoma
M14 melanoma = test system: M14 melanoma

Measured: growth

CCCCC[C@H]1CC=C2C(=O)C=C[C@@H]2CC=CCCCC(=O)O[C@@H](CCCCC)CC=C2C(=O)C=C[C@@H]2CC=CCCCC(=O)O[C@@H](CCCCC)CC=C2C(=O)C=C[C@@H]2CC=CCCCC(=O)O1
inactive: NCI-H322M lung 17.9% [8.75 µM] | DU-145 prostate 10.6% [8.75 µM] | SF-268 CNS 14.4% [8.75 µM]
active: NCI-H23 lung -16.4% [8.75 µM] | NCI-H226 lung 6.47% [8.75 µM] | HOP-62 NSCLC -10.6% [8.75 µM] | NCI-H460 lung 0.981% [8.75 µM] | HOP-92 NSCLC -47.7% [8.75 µM] | NCI-H522 lung -48.5% [8.75 µM] | A549/ATCC NSCLC -29.7% [8.75 µM] | 786-0 renal -48.7% [8.75 µM] | COLO 205 colon -30.7% [8.75 µM] | K-562 leukemia 5.31% [8.75 µM] | MALME-3M melanoma -14.3% [8.75 µM] | MDA-MB-231 breast -37.2% [8.75 µM] | RXF 393 renal -65.4% [8.75 µM] | SF-295 CNS 2.07% [8.75 µM] | SF-539 CNS -8.63% [8.75 µM] | UACC-257 melanoma -3.87% [8.75 µM] | M14 melanoma -26.3% [8.75 µM]

CCCCC[C@H]1CC=C2C(=O)C(Cl)=C[C@@H]2CC=CCCCC(=O)O[C@@H](CCCCC)CC=C2C(=O)C(Cl)=C[C@@H]2CC=CCCCC(=O)O[C@@H](CCCCC)CC=C2C(=O)C(Cl)=C[C@@H]2CC=CCCCC(=O)O1
inactive: NCI-H23 lung 58.4% [8 µM] | NCI-H226 lung 115% [8 µM] | NCI-H322M lung 96.2% [8 µM] | HOP-62 NSCLC 89.8% [8 µM] | NCI-H460 lung 91% [8 µM] | HOP-92 NSCLC 130% [8 µM] | NCI-H522 lung 25.1% [8 µM] | A549/ATCC NSCLC 90.6% [8 µM] | 786-0 renal 103% [8 µM] | COLO 205 colon 70.8% [8 µM] | DU-145 prostate 59.9% [8 µM] | K-562 leukemia 27.7% [8 µM] | MALME-3M melanoma 105% [8 µM] | MDA-MB-231 breast 53.1% [8 µM] | RXF 393 renal 79.2% [8 µM] | SF-268 CNS 73.1% [8 µM] | SF-295 CNS 106% [8 µM] | SF-539 CNS 88% [8 µM] | UACC-257 melanoma 76.3% [8 µM] | M14 melanoma 48.2% [8 µM]

C#CCN=C[C@]12CC[C@@H](C(=C)C)[C@@H]1[C@H]1CC[C@@H]3[C@@]4(C)CCC(=O)C(C)(C)[C@@H]4CC[C@@]3(C)[C@]1(C)CC2
inactive: NCI-H23 lung 50.5% | NCI-H226 lung 73.2% | NCI-H322M lung 103% | HOP-62 NSCLC 88.8% | NCI-H460 lung 70.8% | HOP-92 NSCLC 65.4% | NCI-H522 lung 51% | A549/ATCC NSCLC 46.1% | 786-0 renal 74.9% | COLO 205 colon 65.8% | DU-145 prostate 67.9% | K-562 leukemia 28.1% | MALME-3M melanoma 81.8% | MDA-MB-231 breast 83.8% | RXF 393 renal 80.3% | SF-268 CNS 71.3% | SF-295 CNS 68.5% | SF-539 CNS 80.2% | UACC-257 melanoma 55.6% | M14 melanoma 63.1%

Cn1c(=O)c2c(ncn2CC(=O)Nc2ccc(S(N)(=O)=O)cc2)n(C)c1=O
inactive: NCI-H23 lung 104% | NCI-H226 lung 105% | NCI-H322M lung 107% | HOP-62 NSCLC 94.8% | NCI-H460 lung 108% | HOP-92 NSCLC 90.1% | NCI-H522 lung 86.7% | A549/ATCC NSCLC 88.3% | 786-0 renal 94.9% | COLO 205 colon 105% | DU-145 prostate 107% | K-562 leukemia 97.4% | MALME-3M melanoma 118% | MDA-MB-231 breast 105% | RXF 393 renal 106% | SF-268 CNS 101% | SF-295 CNS 103% | SF-539 CNS 96.3% | M14 melanoma 97.1%

COc1cccc(-c2nn(-c3ccccc3)cc2-c2ccnc(NCCCNS(=O)(=O)c3ccc(Cl)cc3)c2)c1
inactive: NCI-H23 lung 46.9% | NCI-H226 lung 40.3% | NCI-H322M lung 66.8% | HOP-62 NSCLC 81.8% | NCI-H460 lung 40.9% | HOP-92 NSCLC 25.1% | NCI-H522 lung 41.7% | A549/ATCC NSCLC 39.9% | 786-0 renal 37.4% | COLO 205 colon 15.1% | DU-145 prostate 67.1% | K-562 leukemia 11.6% | MALME-3M melanoma 74.6% | MDA-MB-231 breast 23.5% | RXF 393 renal 46.4% | SF-268 CNS 56.1% | SF-295 CNS 24.2% | SF-539 CNS 62.3% | M14 melanoma 33.4%

COc1ccc(C2NC(=O)Nc3ccccc32)c(OC)c1 (stereo unspecified)
inactive: NCI-H23 lung 102% | NCI-H226 lung 89.7% | NCI-H322M lung 96.6% | HOP-62 NSCLC 98.5% | NCI-H460 lung 101% | HOP-92 NSCLC 86.7% | NCI-H522 lung 91.6% | A549/ATCC NSCLC 98.4% | 786-0 renal 103% | COLO 205 colon 112% | DU-145 prostate 112% | K-562 leukemia 93.7% | MALME-3M melanoma 85.6% | MDA-MB-231 breast 94.7% | RXF 393 renal 110% | SF-268 CNS 100% | SF-295 CNS 94.2% | SF-539 CNS 93.8% | M14 melanoma 95.6%

N#CCCCCCn1c2ccccc2c2c3c(c4c5ccccc5n(CCCCCC#N)c4c21)C(=O)N(O)C3=O
inactive: NCI-H23 lung 72.5% | NCI-H226 lung 79.1% | NCI-H322M lung 81.5% | HOP-62 NSCLC 37.1% | NCI-H460 lung 87.7% | HOP-92 NSCLC 87.4% | NCI-H522 lung 53.7% | A549/ATCC NSCLC 94.5% | 786-0 renal 92.1% | COLO 205 colon 84.6% | DU-145 prostate 93.6% | K-562 leukemia 79.7% | MALME-3M melanoma 77.1% | MDA-MB-231 breast 32.3% | RXF 393 renal 80.8% | SF-268 CNS 70.3% | SF-295 CNS 89.2% | SF-539 CNS 71% | M14 melanoma 85.3%
